These results are taken from PubChem BioAssay (NCATS).

Assay [1] is described as follows: AP1 Signaling Pathway (AID 357; active = well fitted curve in either direction with a large enough effect, not every such curve was filed as active;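 also: ME-180 reporter cells stimulated with EGF at its EC50 level; % is scaled to controls: 0 for no effect and ±100 for the full control effect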). The essentials: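 Cells are seeded overnight, exposed to compound titrations and an EC50 level of EGF for 5 hours at 37 °C, then loaded with CCF4 dye for 2.5 hours. Beta-lactamase activity under the AP-1 element is read as a blue/green ratio.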
The nature of assay [2]: NFAT Signaling Pathway (AID 444; active = well fitted curve in either direction with a large enough effect, not every such curve was filed as active;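 also: carbachol stimulus at about its EC50 of 1 µM final; % is scaled to controls: 0 for no effect and ±100 for the full control effect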). The settings on record: Jurkat NFAT-bla M1, carbachol, beta-lactamase ratio, 5 h; at 17.2 µM (top of the series) unless noted. An outline of the steps: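 Jurkat cells carrying an NFAT-driven β-lactamase reporter and co-transfected muscarinic M1 receptor were treated with compound plus carbachol (1 uM final, an EC50 level) for 5 h at 37 °C. CCF4 loading followed for 1 h at RT; 460/530 nm ratio gave %activity.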

Assay [3] is described as follows: Stat Signaling Pathway (AID 446; active = well fitted curve in either direction with a large enough effect, not every such curve was filed as active;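 also: ME-180 cervical cancer cells given 40 pM IL-6 alongside compound; SIE-controlled beta-lactamase reporter measured as 460/530 nm FRET emission ratio; % is scaled to controls: 0 for no effect and ±100 for the full control effect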). An outline of the steps: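 Emission at 460 and 530 nm (excitation 405 nm) reports SIE-controlled beta-lactamase in ME-180 cells. Cells received compound with 40 pM IL-6 for 5 hrs at 37 C; data scaled between 300 pM IL-6 and 125 nM JAK-inhibitor controls.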
Assay [4] concerns the target Glucocorticoid receptor (Homo sapiens) (UniProt P04150). Kind of assay: GR-GFP Redistribution (AID 450;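 active = compounds whose dose series gives a full or clear partial fitted curve of increased nuclear translocation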; also: potency is read from the fitted curve at half-maximal effect). The settings on record: U2OS GR-GFP nuclear translocation, laser cytometry, 2 h.
Assay [5] has the same target. Description: GR-EFC Redistribution (AID 451; calls by dose curve; also: potency is read from the fitted curve at half-maximal effect). The settings on record: CHO-K1 GR-EFC translocation, beta-gal luminescence, 2 h. The essentials: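 CHO-K1 cells stably expressing nuclear-localized β-gal enzyme acceptor and GR fused C-terminally to the enzyme donor fragment; ligand-driven nuclear translocation restores β-gal by complementation. Compounds titrated up to 46 uM final, 2 h at 37 °C; luminescence read.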

Assay [6] addresses Mitogen-activated protein kinase 10 (Mus musculus) (UniProt Q61831). Kind of assay: JNK3 AlphaScreen Assay (AID 530; active = well fitted curve in either direction with a large enough effect, not every such curve was filed as active;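 also: kinase came from lysate of stimulated human HepG2 cells; signal reports phosphorylation of biotinylated GST-cJun 1-79 at Ser73 with 10 µM ATP; % is scaled to controls: 0 for no effect and ±100 for the full control effect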). An outline of the steps: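 Phosphorylation of biotinylated GST-cJun(1-79) at Ser73 is measured by AlphaScreen proximity luminescence. Enzyme is JNK3 in HepG2 lysates activated with interleukin-1beta and tumor necrosis factor alpha; ATP is 10 uM final.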
(Bead proximity is the source of the signal in Alpha formats.)

Assay [7] deals with 3',5'-cyclic-AMP phosphodiesterase 4B (Homo sapiens) (UniProt Q07343). Description: qHTS Assay for Inhibitors of PDE-IV (AID 607; active = well fitted activation curve with a large enough effect in the main read-out, with a control signal flat, not every such curve was filed as active; also: % of control where 0% means no effect). An outline of the steps: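 The readout is membrane depolarisation from a cAMP-sensing CNG channel, detected with a potential dye at ex 535/em 590. Cells were HEK293-derived (endogenous PDE-IV) at 1000 cells/well, titrated up to 22.9 uM final.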
Chain of 3',5'-cyclic-AMP phosphodiesterase 4B (Homo sapiens) (Q07343 whole entry, looked up): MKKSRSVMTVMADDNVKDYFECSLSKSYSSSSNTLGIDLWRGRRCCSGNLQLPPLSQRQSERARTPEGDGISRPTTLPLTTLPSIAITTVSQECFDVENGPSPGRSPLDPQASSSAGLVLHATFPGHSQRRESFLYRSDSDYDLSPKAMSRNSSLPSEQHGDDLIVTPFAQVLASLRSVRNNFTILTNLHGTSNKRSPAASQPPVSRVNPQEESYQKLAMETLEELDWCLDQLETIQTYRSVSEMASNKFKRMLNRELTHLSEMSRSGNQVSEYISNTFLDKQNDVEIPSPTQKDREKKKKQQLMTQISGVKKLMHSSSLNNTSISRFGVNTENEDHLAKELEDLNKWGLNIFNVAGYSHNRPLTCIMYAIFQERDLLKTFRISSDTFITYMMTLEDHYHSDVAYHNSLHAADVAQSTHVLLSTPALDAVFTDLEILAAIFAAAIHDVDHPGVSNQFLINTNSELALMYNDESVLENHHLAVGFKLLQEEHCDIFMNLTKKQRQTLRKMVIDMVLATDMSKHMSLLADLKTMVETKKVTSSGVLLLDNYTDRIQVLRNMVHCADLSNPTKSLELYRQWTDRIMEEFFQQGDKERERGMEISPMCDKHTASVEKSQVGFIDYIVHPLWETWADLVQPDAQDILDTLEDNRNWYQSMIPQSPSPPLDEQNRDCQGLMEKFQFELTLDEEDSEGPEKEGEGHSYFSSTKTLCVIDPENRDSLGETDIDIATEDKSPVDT
Background: Quantitative high-throughput screening tests each substance at several concentrations.

A short description of assay [8]: qHTS Assay for Lipid Storage Modulators (AID 1519; calls by dose curve). The settings on record: Drosophila S3 cells, BODIPY lipid droplet/cell ratio, laser cytometry, cells loaded with oleic acid; for activity change, negative = inhibition: at 25.7 µM (top of the series). The essentials:
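Cells seeded at 5,000 per well were treated with compounds over a concentration series and loaded with oleic acid (400 uM, as added). Lipid droplet fluorescence (488 nm excitation, 500-530 nm channel) was read by laser-scanning cytometry and normalized to 20 uM Triacsin C.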

The target in assay [9] is Ubiquitin carboxyl-terminal hydrolase 1 (Homo sapiens) (UniProt O94782). Description: Inhibitors of USP1/UAF1: Pilot qHTS (AID 504865).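 Also: rhodamine fluorescence freed from ubiquitin-rhodamine substrate followed over time; top concentration of the series differs between compounds; % is scaled to controls: 0 for no effect and ±100 for the full control effect; nearly all actives have a fitted effect of over 35% in size.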 An outline of the steps:
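USP1/UAF1 complex at 1 nM preincubated 15 min at room temperature with compound, then Ub-Rho substrate added at 150 nM final. Fluorescence (480/540 nm) read kinetically in 50 mM HEPES pH 7.8, 0.5 mM EDTA, 1 mM TCEP, 0.1 mg/ml BSA, 0.01% Tween-20.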

Assay [10] can be described thus: qHTS profiling for inhibitors of Plasmodium falciparum proliferation (AID 504749).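 Also: 0% = DMSO vehicle and full inhibition = artemisinin control; nearly all actives have a fitted effect of over 60% in size.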 The settings on record: P. falciparum in erythrocytes, SYBR Green DNA, 72 h, at 12.8 µM (top of the series). The essentials: (§1)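 Quantitative HTS: compounds pinned into medium, infected erythrocytes added (0.3% parasitemia, 2.5% hematocrit), 72 h culture at 37 C under 5% CO2. Saponin/Triton lysis with SYBR Green I, overnight RT, then fluorescence read.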

The test system of another assay is C2A. The assay is described as above. The settings on record: P. falciparum in erythrocytes, SYBR Green DNA, 72 h; series mostly up to 12.8 µM. An outline of the steps:
as §1

Another assay relates to CP191. The description is as above. The settings on record: P. falciparum in erythrocytes, SYBR Green DNA, 72 h; series mostly up to 12.8 µM. An outline of the steps:
as §1

Another assay deals with CP217. Described as above. The settings on record: P. falciparum in erythrocytes, SYBR Green DNA, 72 h; series mostly up to 12.8 µM. The essentials:
as §1

The next assay deals with CP238. Described as above. The settings on record: P. falciparum in erythrocytes, SYBR Green DNA, 72 h; series mostly up to 12.8 µM. The essentials: as §1
The next assay deals with CP250. The assay is described as above. The settings on record: P. falciparum in erythrocytes, SYBR Green DNA, 72 h; series mostly up to 12.8 µM. The essentials: as §1
The next assay has as its system CP256. Described as above. The settings on record: P. falciparum in erythrocytes, SYBR Green DNA, 72 h; series mostly up to 12.8 µM. An outline of the steps:
as §1

Another assay relates to FAB9. Described as above. The settings on record: P. falciparum in erythrocytes, SYBR Green DNA, 72 h; series mostly up to 12.8 µM. An outline of the steps: as §1
Another assay deals with JCK. Described as above. The settings on record: P. falciparum in erythrocytes, SYBR Green DNA, 72 h; series mostly up to 12.8 µM. The essentials:
as §1

In a further assay the test system is SC27B. Described as above. The settings on record: P. falciparum in erythrocytes, SYBR Green DNA, 72 h; series mostly up to 12.8 µM. The essentials: as §1
In a further assay the test system is PC49. The assay is described as above. The settings on record: P. falciparum in erythrocytes, SYBR Green DNA, 72 h; series mostly up to 12.8 µM. An outline of the steps:
as §1

[11] abbreviates: measured here: cell count channel max response.
The mark [12] stands for this setting: measured here: lipid channel max response.

Inconclusive results are not listed. Activity calls are given as the source filed them. Unless noted, calls follow the shape of the dose curve; as a rule, active = well fitted inhibition curve with a large enough effect; inconclusive = small, poorly fitted or top-dose-only effect; inactive = flat fitted curve, though single readings scatter.

Chain of Glucocorticoid receptor (Homo sapiens) (P04150 whole entry, looked up, the tested form may be a part): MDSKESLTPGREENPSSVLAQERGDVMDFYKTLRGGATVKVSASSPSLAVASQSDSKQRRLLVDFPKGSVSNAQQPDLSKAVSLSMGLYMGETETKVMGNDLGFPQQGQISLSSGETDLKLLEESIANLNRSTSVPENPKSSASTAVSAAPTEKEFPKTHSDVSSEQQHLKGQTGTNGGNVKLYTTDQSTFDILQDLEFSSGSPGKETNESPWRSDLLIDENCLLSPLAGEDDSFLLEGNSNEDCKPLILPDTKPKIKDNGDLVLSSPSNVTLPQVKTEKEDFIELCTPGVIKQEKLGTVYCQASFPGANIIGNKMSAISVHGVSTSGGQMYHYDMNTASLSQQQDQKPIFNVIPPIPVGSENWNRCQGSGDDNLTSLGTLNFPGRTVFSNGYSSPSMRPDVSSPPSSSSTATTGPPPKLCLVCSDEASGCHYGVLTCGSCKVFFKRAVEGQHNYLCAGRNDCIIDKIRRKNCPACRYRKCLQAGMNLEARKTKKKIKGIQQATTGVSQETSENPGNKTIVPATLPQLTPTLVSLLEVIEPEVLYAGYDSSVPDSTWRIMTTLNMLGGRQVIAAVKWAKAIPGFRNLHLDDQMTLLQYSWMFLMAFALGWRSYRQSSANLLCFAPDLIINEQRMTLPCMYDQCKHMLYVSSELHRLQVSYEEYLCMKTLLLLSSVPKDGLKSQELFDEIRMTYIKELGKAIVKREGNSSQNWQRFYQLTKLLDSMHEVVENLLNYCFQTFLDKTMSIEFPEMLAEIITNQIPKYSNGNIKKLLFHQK
Chain of Ubiquitin carboxyl-terminal hydrolase 1 (Homo sapiens) (O94782 whole entry, looked up): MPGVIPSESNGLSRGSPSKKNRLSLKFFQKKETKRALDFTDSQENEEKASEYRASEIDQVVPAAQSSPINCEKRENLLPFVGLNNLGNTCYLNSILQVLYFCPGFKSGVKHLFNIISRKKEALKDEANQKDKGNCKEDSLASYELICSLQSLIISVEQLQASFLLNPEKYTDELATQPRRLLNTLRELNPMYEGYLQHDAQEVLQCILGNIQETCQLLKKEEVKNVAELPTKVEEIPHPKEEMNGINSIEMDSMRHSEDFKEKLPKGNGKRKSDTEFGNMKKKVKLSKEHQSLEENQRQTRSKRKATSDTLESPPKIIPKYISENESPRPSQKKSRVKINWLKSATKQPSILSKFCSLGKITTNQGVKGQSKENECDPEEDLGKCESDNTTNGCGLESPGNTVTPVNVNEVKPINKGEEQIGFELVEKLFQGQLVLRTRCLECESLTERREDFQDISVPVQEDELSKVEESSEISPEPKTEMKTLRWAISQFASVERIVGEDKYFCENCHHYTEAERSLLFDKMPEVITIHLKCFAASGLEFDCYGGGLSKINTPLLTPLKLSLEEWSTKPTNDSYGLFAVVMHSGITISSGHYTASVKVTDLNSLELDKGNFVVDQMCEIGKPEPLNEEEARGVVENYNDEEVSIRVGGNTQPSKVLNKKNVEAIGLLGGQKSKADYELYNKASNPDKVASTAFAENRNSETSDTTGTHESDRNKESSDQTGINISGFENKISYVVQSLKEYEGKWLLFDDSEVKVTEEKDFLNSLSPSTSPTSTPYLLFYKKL

As for `c1ccc(CNc2ncnc3nc[nH]c23)cc1`, the compound was classed as inactive in [1], in [3] and in assay [7]. Further, the activity change, negative = inhibition is 7.66% (inactive) in [2] and -0.17% (inactive) in [8]. For the same compound, the Potency in [4] and in [5] was > 20.6 µM (inactive) throughout. Also, the Potency entry in assay [6] and in assay [9] was “inactive” throughout. In addition, the max response in [8] (setting [11]) is -13.8%; in assay [8] (setting [12]), -12.9%.

Regarding `CC(=O)S[C@H]1CC2=CC(=O)CC[C@@]2(C)[C@H]2CC[C@@]3(C)[C@H](CC[C@]34CCC(=O)O4)[C@@H]12`, the call in [1], in [3] and in assay [7] was inactive. Moreover, the values for the activity change, negative = inhibition in [2] and in assay [8] were -8.69% (inactive) and -7.24% (inactive), respectively. The Potency in assay [4] was 2.45 µM (active); in assay [5] it was > 20.6 µM (inactive). For the same compound, the Potency result in [6] and in [9] was “inactive” throughout. The max response in assay [8] (setting [11]) and in [8] (setting [12]) was -20.4% in each case.

Turning to `Cc1onc(-c2c(Cl)cccc2Cl)c1C(=O)N[C@H]1C(=O)N2[C@H]1SC(C)(C)[C@H]2C(=O)O`, the outcome in assay [1], in assay [3] and in assay [7] was inactive. For the same compound, the results for the activity change, negative = inhibition in assay [2] and in assay [8] were -5.49% (inactive) and -2.5% (inactive), respectively. For the same compound, the Potency in assay [4] and in assay [5] was > 20.6 µM (inactive) each time. In addition, the Potency entry in assay [6] and in assay [9] was “inactive” throughout. In addition, the results for the max response in [8] (setting [11]) and in [8] (setting [12]) were -2.7% and -4.28%, respectively.

`O[C@@](CCN1CCCC1)(c1ccccc1)C1CCCCC1`: the outcome in assay [1] and in assay [3] was inactive. In addition, the activity change, negative = inhibition in assay [2] was -61.1% (active); in [8], -0.986% (inactive). Moreover, the Potency in assay [4] and in assay [5] was > 20.6 µM (inactive) throughout. Further, the Potency result (in [6]; in [9]; with C2A; in the assay on CP191; with CP217; in the assay on CP238) was “inactive” each time. In addition, the Potency result in the assay with CP250, in the assay with CP256, in the assay on FAB9, in the assay with JCK and in the assay with SC27B was “inactive” in each case. For the same compound, the max response in [8] (setting [11]) is -8.38%; in assay [8] (setting [12]) it was -9.51%. In addition, the activity, negative = inhibition in assay [10] (parasite line A) is -9.23% (inactive).

In the case of `COC(=O)C1=C(C)NC(C)=C(C(=O)OC(C)C)[C@H]1c1cccc2nonc12`, the result in [1], in assay [3] and in [7] was inactive. For the same compound, the activity change, negative = inhibition in assay [2] is -22.3% (inactive); in assay [8], -0.0066% (inactive). For the same compound, the Potency in assay [4] and in assay [5] was > 20.6 µM (inactive) each time. Also, the Potency entry (in assay [6]; with C2A; with CP217; in the assay with CP238; in the assay with CP250; in the assay with CP256) was “inactive” throughout. Moreover, the Potency result in the assay with FAB9, with JCK and in the assay with PC49 was “inactive” each time. The values for the max response in assay [8] (setting [11]) and in assay [8] (setting [12]) were -21.2% and -22.3%, respectively.

Regarding `NC[C@@H]1O[C@H](O[C@H]2[C@H](O)[C@@H](O[C@H]3[C@H](O)[C@H](N)C[C@H](N)[C@H]3O[C@@H]3O[C@H](CO)[C@@H](O)[C@H](O)[C@@H]3N)O[C@H]2CO)[C@@H](N)[C@H](O)[C@@H]1O`, the outcome in assay [1], in [3] and in [7] was inactive. Moreover, the activity change, negative = inhibition is -6.33% (inactive) in assay [2] and -3.71% (inactive) in assay [8]. Besides, in assay [5], the Potency is > 20.6 µM (inactive). The Potency entry in assay [6] is “inactive”. The max response in [8] (setting [11]) is -10.9%; in assay [8] (setting [12]), -14.4%.

On to `C[C@@H]1C[C@H]2[C@@H]3C[C@H](F)C4=CC(=O)C=C[C@@]4(C)[C@]3(F)[C@H](O)C[C@]2(C)[C@@]1(O)C(=O)CO`, for which the outcome in assay [1] and in [3] was inactive. The activity change, negative = inhibition in assay [2] was 2.6% (inactive); in assay [8], -2.8% (inactive). Moreover, the Potency entry (in [6]; in assay [9]; with C2A; with CP191; in the assay on CP217; in the assay on CP238) was “inactive” throughout. For the same compound, the Potency result with CP250, with CP256, in the assay on FAB9, in the assay with JCK, in the assay on PC49 and in the assay with SC27B was “inactive” throughout. In addition, the max response was 0.642% in assay [8] (setting [11]) and -3.99% in assay [8] (setting [12]). In addition, the values for the activity, negative = inhibition in assay [10] (parasite line A) and in assay [10] (parasite line B) were 7.34% (inactive) and -3.91% (inactive), respectively.
